# The full list was thinned out, with hits kept by preference.
# APE1 inh-1: inhibitors of human APE1 endonuclease; P27695; recombinant APE1, TAMRA/BHQ-2 abasic DNA cleavage fluorescence; Potency, µM (titrated, usually from 65.8 µM), for inactives: at the top dose activity change, negative = inhibition, most hits filed as inhibitors; 0.35% of 350,000 active;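 also: plate controls were vehicle for no effect and reference inhibitor for full effect; nearly all actives have a fitted effect of over 55% in size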
# Target sequence (P27695 whole entry, looked up): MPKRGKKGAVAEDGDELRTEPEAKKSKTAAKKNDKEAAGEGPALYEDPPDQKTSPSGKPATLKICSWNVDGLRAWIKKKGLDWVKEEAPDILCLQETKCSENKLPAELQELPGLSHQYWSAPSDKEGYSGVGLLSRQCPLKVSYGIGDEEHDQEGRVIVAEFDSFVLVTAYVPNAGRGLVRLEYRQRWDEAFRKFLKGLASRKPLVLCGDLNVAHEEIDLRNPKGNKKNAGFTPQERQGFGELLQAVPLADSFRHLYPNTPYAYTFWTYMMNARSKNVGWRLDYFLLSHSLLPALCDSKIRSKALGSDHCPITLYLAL
#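 Step 1: APE1 (0.75 nM) with compound, 15 min RT. Step 2: add 50 nM fluorophore/quencher THF duplex. Step 3: three fluorescence reads 60 s apart (525/598 nm); read 3 minus read 1 = reaction progress.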
# RECQ1 inh-1: blocks DNA unwinding by human RECQ1; AID 2549; 0.54% of 240,000 active; P46063; Potency, µM (series often up to 57.3 µM), for inactives: at the highest dose activity, negative = inhibition, most hits filed as inhibitors; RECQ1 DNA unwinding, red fluorescence kinetic read;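 also: plate controls were vehicle for no effect and no enzyme for full effect; nearly all actives have a fitted effect of over 30% in size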
#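 50 nM RECQ1T1 preincubated 15 min with compound in Tris pH 8.0 buffer with MgCl2, DTT, Tween-20 and 2.5 ug/ml poly(dI-dC); started with 200 nM TAMRA/BHQ-2 forked duplex and 2 mM ATP. Unwinding read as fluorescence (525/598 nm), two reads 2 h apart.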
# TDP1 inh: TDP1 (human) enzyme inhibition; recombinant TDP1, AlphaScreen DNA substrate cleavage; Potency, µM (doses to about 130 µM), for the others: at the top dose activity change, negative = inhibition, actives largely listed as inhibitors; 0.28% of 350,000 active; Q9NUW8; also: % is scaled to controls: 0 for no effect and ±100 for the full control effect; nearly all actives have a fitted effect of over 40% in size
#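 Compounds were preincubated with Tdp1 (1 nM final) for 15 min at room temperature before substrate (15 nM final) started a 5 min reaction; beads (10 ug/ml final) were then added for 10 min before AlphaScreen detection.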
# KDM4E inh: JMJD2E (human) inhibition. 1.6% of 230,000 active. AID 2147. JMJD2E catalytic domain, FDH-coupled NADH fluorescence (FDH is formaldehyde dehydrogenase). Potency, µM (series often up to 57.1 µM), inactives show at the top dose activity change, negative = inhibition, most hits filed as inhibitors. B2RXH2; active = well fitted inhibition curve with a large enough effect, not every such curve was filed as active; inconclusive = small, poorly fitted or top-dose-only effect, or another doubt; inactive = no such curve, though single readings can be large or run the other way;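 also: 0% = wells with enzyme and -100% = buffer wells without enzyme; nearly all actives have a fitted effect of over 50% in size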
# Target sequence (B2RXH2 1-337 limits assumed): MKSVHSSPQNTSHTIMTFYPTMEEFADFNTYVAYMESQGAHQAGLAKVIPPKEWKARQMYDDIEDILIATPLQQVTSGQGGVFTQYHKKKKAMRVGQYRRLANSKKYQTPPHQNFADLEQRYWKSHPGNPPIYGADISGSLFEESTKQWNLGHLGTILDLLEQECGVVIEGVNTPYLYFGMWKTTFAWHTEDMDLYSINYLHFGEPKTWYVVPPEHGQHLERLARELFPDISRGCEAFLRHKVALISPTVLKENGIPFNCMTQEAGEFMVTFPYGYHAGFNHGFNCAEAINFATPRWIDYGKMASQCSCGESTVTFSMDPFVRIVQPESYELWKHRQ
# L3MBTL1 inh-1: L3MBTL1 (human) inhibition; Q9Y468; AlphaScreen L3MBTL1–H3K9me1 peptide binding; Potency, µM (highest dose often 57.1 µM), for inactives: at the top dose activity, negative = inhibition, actives largely listed as inhibitors; 0.66% of 230,000 active; AID 485360; also: % is scaled to controls: 0 for no effect and ±100 for the full control effect; nearly all actives have a fitted effect of over 60% in size
#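 L3MBTL1 50 nM + b-AHA-H3(1-15)K9me1 75 nM, 30 min RT; compound added, 30 min RT; streptavidin donor/Ni-chelate acceptor beads 10 ug/mL each final, 30 min RT dark; AlphaScreen read.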
# BLM inh-1: blocks DNA unwinding by human BLM helicase | recombinant BLM DNA unwinding, fluorescence dequenching | P54132 | 0.2% of 350,000 active | Potency, µM (top dose mostly 56.1 µM), for the others: top-dose activity change, negative = inhibition, actives largely listed as inhibitors;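 also: plate controls were vehicle for no effect and no enzyme for full effect; nearly all actives have a fitted effect of over 35% in size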
# APE1 dye cs: displaces fluorescent dye from DNA, flagging APE1 artifacts. shares compounds with APE1 inh-1. DNA fluorescent dye displacement counterscreen, fluorescence. Potency, µM (doses to about 28.5 µM), inactives show at the highest dose activity change, negative = inhibition, actives largely listed as inhibitors. 7% of 480 active. AID 2564;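 also: loss of thiazole orange fluorescence as the dye is displaced from duplex DNA; 0% = ThO with dsDNA and no compound and -100% = ThO without dsDNA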
# EndoIV counter: blocks E. coli endonuclease IV DNA cleavage | AID 2565 | 4% of 560 active | shares compounds with APE1 inh-1 | Potency, µM (highest dose often 27.1 µM), for inactives: at the highest dose activity change, negative = inhibition, hits mostly inhibitors | E. coli Endo IV, fluorogenic AP-site DNA cleavage;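 also: plate controls were uninhibited enzyme wells for no effect and no enzyme buffer wells for full effect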
# APE1 inh-2: APE1 (human) endonuclease inhibition, confirmation; shares compounds with APE1 inh-1; purified APE1, fluorogenic abasic-site DNA cleavage; Potency, µM (doses to about 57.1 µM), for the others: at the top dose activity change, negative = inhibition, usual class: inhibitors; 44% of 750 active; AID 2572; also: % is scaled to controls: 0 for no effect and ±100 for the full control effect; nearly all actives have a fitted effect of over 30% in size
# APE1 FP inh: compounds that displace a DNA probe from human APE1; APE1 binding to TAMRA-labelled double-stranded DNA, fluorescence polarization displacement; AID 2573; 7% of 480 active; Potency, µM (highest dose often 28.5 µM), for inactives: at the highest dose activity, negative = inhibition, usual class: inhibitors; shares compounds with APE1 inh-1; also: % is scaled to controls: 0 for no effect and ±100 for the full control effect
# BLM inh-2: BLM (human) helicase inhibition, confirmation | shares compounds with BLM inh-1 | BLM DNA unwinding, fluorescence quenching, biochemical | Potency, µM, for the others: max response, negative = inhibition, actives largely listed as inhibitors | 40% of 220 active;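 also: strand separation dequenches TAMRA so unwinding raises red fluorescence; series mostly up to about 69 µM; % is scaled to controls: 0 for no effect and ±100 for the full control effect; nearly all actives have a fitted effect of over 45% in size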
# RECQ1 inh-2: blocks human RECQ1 DNA unwinding; shares compounds with RECQ1 inh-1; recombinant RECQ1 DNA unwinding, red fluorescence; Potency, µM (doses to about 119 µM), inactives show top-dose activity, negative = inhibition, hits mostly inhibitors; 15% of 1,100 active; AID 504841; also: % is scaled to controls: 0 for no effect and ±100 for the full control effect; nearly all actives have a fitted effect of over 50% in size
# L3MBTL1 inh-2: blocks human L3MBTL1 methyl-lysine binding; AID 540279; L3MBTL1 methyl-lysine binding inhibition, biochemical qHTS; shares compounds with L3MBTL1 inh-1; Potency, µM, usual class: inhibitors; 91% of 500 active; also: nearly all actives have a fitted effect of over 70% in size
# L3MBTL1 ctr: counter-screen for L3MBTL1 inhibitors: AlphaScreen signal interference; shares compounds with L3MBTL1 inh-1; AlphaScreen counterscreen, signal inhibition; Potency, µM (highest dose often 57.1 µM), without a hit: at the top dose activity change, negative = inhibition, actives largely listed as inhibitors; 500 tested, under 10 active; also: 0% is about no effect
# * = called active by the depositor; i = inactive; ? = inconclusive; / = no result shown; ! = a repeat was not active; [ ] = another dose, or the depositor's remark. Unless noted, calls follow the shape of the dose curve; as a rule, active = well fitted curve in the direction sought with a large enough effect; inconclusive = small, poorly fitted or top-dose-only effect, or another doubt; inactive = no such curve, though single readings can be large; an effect the other way counts as inactive or inconclusive. Potency is read from the fitted curve at half-maximal effect.
SMILES,APE1 inh-1,RECQ1 inh-1,TDP1 inh,KDM4E inh,L3MBTL1 inh-1,BLM inh-1,BLM inh-2,others
O=C(O)c1ccc(N2C(=O)c3cccc4c(C(=O)O)ccc(c34)C2=O)cc1,13µM*,?,2.8µM*,28µM*,3.5µM*,-8%,/,APE1 dye cs=-4%;EndoIV counter=5%;APE1 inh-2=?;APE1 FP inh=-95%;RECQ1 inh-2=?
COCCOC(=O)c1[nH]c2c(c1C)C(=O)CC(c1ccco1)C2 (centres undefined),18µM*,35µM*,/,-23%,32µM*,?,/,APE1 dye cs=-9%;EndoIV counter=4%;APE1 inh-2=7.9µM*;APE1 FP inh=-29%;RECQ1 inh-2=?;L3MBTL1 inh-2=15*;L3MBTL1 ctr=-1%
CC1(OC(=O)c2ccc(Cl)nc2)C(=O)C=c2cc(-c3ccsc3)ncc2=C1OC(=O)C1CCCC1 (centres undefined),-4%[12.4 µM],i[11.5 µM],15%[12.3 µM],-1%[11.4 µM],/,-2%[12.4 µM],/,
Cc1ccc(NS(=O)(=O)c2cc3c(cc2N(C)C)NC(=O)CC3)cc1C,/,/,0%,/,/,/,/,
CC(C)(C)c1ccc(C(=O)CCCN2CCC(OC(c3ccccc3)c3ccccc3)CC2)cc1,/,/,2%,/,/,-3%,/,
CCOc1cccc(CNc2ccc(O)cc2)c1OCc1ccc(Cl)cc1,-11%,-9%,3%,-28%,?,28µM*,-11%,
Cc1cccc(C)c1NC(=O)CSc1nnc(-c2ccco2)c(-c2ccco2)n1,16µM*,14µM*,/,?,2.8µM*,6%,/,APE1 dye cs=?;EndoIV counter=-2%;APE1 inh-2=3.5µM*;APE1 FP inh=-23%;L3MBTL1 inh-2=2.7*;L3MBTL1 ctr=-29%
CC(=O)NC1=NN(C(C)=O)C(C)(c2ccccc2)S1 (centres undefined),2.8µM*,40µM*,/,-6%,32µM*,?,/,APE1 dye cs=5%;EndoIV counter=-4%;APE1 inh-2=1.4µM*;APE1 FP inh=-6%;RECQ1 inh-2=-2%
CCN(C(=O)Cn1cnc2onc(-c3ccc(F)cc3)c2c1=O)c1cc(C)ccc1C,/,/,4%,/,/,-12%,/,
O=C(COC(=O)C1CC(=O)N(Cc2ccco2)C1)c1ccc(OC(=O)c2ccco2)cc1 (centres undefined),-1%,-1%,0%,3%,18µM*,16µM*,?,
O=C(c1coc(=O)c(Br)c1)N1CCC(C(O)(c2ccccc2)c2ccccc2)CC1,2%,-17%,0%,?,3%,4%,/,
COc1ccccc1NC(=O)C(OC(=O)CNC(=O)c1ccccc1)c1ccccc1 (centres undefined),/,/,0%,/,/,/,/,
COCCN1C=C2C(=O)C(C)(OC(=O)C3CCCC3)C(=O)C(c3ccccc3)=C2C=C1CCCC(=O)OC (centres undefined),0%[12.4 µM],11%[11.5 µM],8%[21 µM],?,/,-13%[12.4 µM],/,
CC(=O)OCC1=C(C(=O)O)N2C(=O)[C@@H](NC(=O)CSc3ccncc3)[C@H]2SC1,25µM*!,-13%,7.9µM*,?,16µM*,/,/,EndoIV counter=16µM*;APE1 inh-2=7.9µM*;L3MBTL1 inh-2=3*;L3MBTL1 ctr=7%
O=C(O)Cc1ccc(C(=O)CSc2ccccc2)s1,?,?,/,-6%,?,-30%,/,APE1 dye cs=-3%;EndoIV counter=7%;APE1 inh-2=?;APE1 FP inh=8%;RECQ1 inh-2=13%
Oc1ccc(NCc2ccccc2OCc2ccccc2F)cc1,?,-10%,10%,5µM*,?,28µM*!,?,
O=C(O)[C@H](O)[C@@H](O)[C@H](O[C@@H]1O[C@H](CO)[C@H](O)[C@H](O)[C@H]1O)[C@H](O)CO,1%[21 µM],/,/,/,/,/,/,
Cc1ccc(CNC(=O)C2CCN(S(=O)(=O)c3cccs3)CC2)o1,17%,?,4%[56.1 µM],?,-20%,0%,/,RECQ1 inh-2=-16%
COc1ccc(C2/C=C\CN(C(=O)C3CCCCC3)C(Cc3ccccc3)C(=O)N2Cc2ccc(F)cc2)cc1 (centres undefined),-5%,i,4%,/,/,-10%,/,
CCOc1ccccc1-c1nnc2n1N=C(c1cc(OC)cc(OC)c1)CS2,23%,i,8%,/,/,1%,/,
O=c1cc(-c2ccc(O)cc2)oc2cc(O)c(C3OC(CO)C(O)C(O)C3O)c(O)c12 (centres undefined),7.1µM*,?,-3%,?,16µM*,-16%,/,APE1 dye cs=-10%;EndoIV counter=-1%;APE1 inh-2=13µM*;APE1 FP inh=2%;RECQ1 inh-2=50µM*
Brc1ccccc1CN1CCC(N2CCCCC2)CC1,-4%,?,-4%,2%,?,-5%,/,RECQ1 inh-2=-2%
CC(C)(C)C(=O)Cn1ncc(Cl)c(Cl)c1=O,0%,-1%,6%,-3%,30%,-4%,/,
COc1ccccc1/C=c1\sc2nc(-c3ccco3)nn2c1=O,?,?,/,-3%,13µM*,-29%,/,APE1 dye cs=-7%;EndoIV counter=-1%;APE1 inh-2=5µM*;APE1 FP inh=?;RECQ1 inh-2=?;L3MBTL1 inh-2=12*;L3MBTL1 ctr=0%
Cc1c(C(=O)OCc2ccccc2)[nH]c2c1C(=O)CC(c1ccco1)C2 (centres undefined),25µM*,32µM*,?,-13%,25µM*,-24%,/,APE1 dye cs=6%;EndoIV counter=3%;APE1 inh-2=14µM*;APE1 FP inh=-40%;RECQ1 inh-2=?;L3MBTL1 inh-2=15*;L3MBTL1 ctr=10%
O=C(COC(=O)c1cc2c(s1)CCC2)Nc1ccc(F)cc1,16µM*,22µM*,35µM*,?,14µM*,16µM*,?,APE1 dye cs=?;EndoIV counter=7%;APE1 inh-2=10µM*;APE1 FP inh=?;RECQ1 inh-2=?;L3MBTL1 inh-2=5.3*;L3MBTL1 ctr=?
C[C@H]1[C@H](C)CC[C@]2(C=O)CC[C@]3(C)C(=CC[C@@H]4[C@@]5(C)C[C@@H](O)[C@H](O)[C@@](C)(CO)[C@@H]5CC[C@]43C)[C@H]12,-10%,6%,12%,/,/,-5%,/,
